# Rows were chosen to be rich in hits. Some 10% of all compounds tested hit in one or more screens of this group.
# Six1-Eya2 inh: Six1/Eya2 interaction inhibition. activity change, % (concentration not given with the values). 360,000 compounds, 0.56% hits. Q15475+O00167. AlphaScreen GST-Six1/His-Eya2 binding, biochemical; active compounds read low; in the data active means activity change below about -65%; inconclusive means mostly about -30% to -63%; further: on the % scale 0 is the no-effect control and ±100 the full control effect
#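 Compounds are tested against tagged Six1 and Eya2 proteins bridged by glutathione donor and nickel acceptor beads; after a one-hour incubation at 37 °C without light, AlphaScreen emission is recorded.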
# G9a block: G9a (human) methyltransferase inhibition. Q96KQ7. G9a H3K9 monomethylation, AlphaScreen, 2 h. Potency, µM (series often up to 102 µM), for inactives: top-dose activity, negative = inhibition, hits mostly inhibitors. 350,000 compounds, 8.8% hits. AID 504332; further: potency means the concentration at half of the fitted maximal effect; on the % scale 0 is the no-effect control and ±100 the full control effect; nearly all actives have a fitted effect of over 75% in size
# Target sequence (Q96KQ7 913-1193 limits assumed): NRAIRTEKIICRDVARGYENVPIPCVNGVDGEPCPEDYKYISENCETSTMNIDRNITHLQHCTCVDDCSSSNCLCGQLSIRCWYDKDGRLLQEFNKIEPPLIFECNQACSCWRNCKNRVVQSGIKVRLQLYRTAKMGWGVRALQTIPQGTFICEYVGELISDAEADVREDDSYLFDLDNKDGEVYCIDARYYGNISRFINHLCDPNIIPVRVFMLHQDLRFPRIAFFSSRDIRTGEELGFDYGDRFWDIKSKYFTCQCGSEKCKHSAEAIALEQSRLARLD
#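 Enzyme 20 nM + cpd, 15 min RT; add b-H3K9 pep 500 nM / SAM 20 uM; 2 h RT; anti-H3K9me1 Ab 0.5 ug/mL + SA donor / anti-rabbit acceptor beads 20 ug/mL each, 10 min; AlphaScreen read.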
# HP1b binding inh: blocks HP1-beta chromodomain binding to methylated histone tails; AID 540317; P83916; AlphaScreen HP1-beta / biotin-H3K9me3 peptide binding; 390,000 compounds, 0.56% hits; Potency, µM (doses to about 114 µM), for inactives: at the top dose activity change, negative = inhibition, hits mostly inhibitors; further: potency means the concentration at half of the fitted maximal effect; nearly all actives have a fitted effect of over 70% in size
# Target sequence (P83916 whole entry, looked up): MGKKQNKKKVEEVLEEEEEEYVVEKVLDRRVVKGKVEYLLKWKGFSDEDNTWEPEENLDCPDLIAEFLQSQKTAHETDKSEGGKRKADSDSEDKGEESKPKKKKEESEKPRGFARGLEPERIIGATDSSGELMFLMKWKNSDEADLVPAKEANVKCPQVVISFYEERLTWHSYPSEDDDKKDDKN
#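 HP1-beta protein (50 nM final) preincubated 30 min at room temperature with biotinylated H3(1-18)K9me3 peptide (50 nM) in PBS pH 7.4, 0.01% Tween-20, then compound added for 30 min. AlphaScreen streptavidin donor/nickel chelate acceptor beads (10 ug/mL final), 30 min dark, luminescence read.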
# CtBP-E1A blk: inhibitors of CtBP/E1A interaction. activity change, % (test concentration not listed). AlphaScreen GST-E1A/His-CtBP binding, 1536-well; active compounds read low. AID 651724. 340,000 compounds, 0.49% hits; in the data active means activity change below about -65%; inconclusive means mostly about -30% to -63%; further: on the % scale 0 is the no-effect control and ±100 the full control effect
#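 Steps: dispense buffer (Tris pH 8.0, NaCl 300 mM, TCEP 1 mM, BSA, Tween 20); add 5X protein mix (GST-E1A, His-CtBP, 125 nM each); pin 23 nL compound; 2 h at 37 °C, dark; add 5X beads (50 ug/mL); 1 h; read.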
# JMJD2A Tudor: blocks the human JMJD2A Tudor domain; Potency, µM (doses to about 114 µM), inactives show top-dose activity change, negative = inhibition, hits mostly inhibitors; AlphaScreen JMJD2A-Tudor / H3K4me3 peptide binding; 390,000 compounds, 4.4% hits; O75164; further: potency means the concentration at half of the fitted maximal effect; on the % scale 0 is the no-effect control and ±100 the full control effect; nearly all actives have a fitted effect of over 50% in size
# BAZ2B block: blocks human BAZ2B; Q9UIF8; AlphaScreen BAZ2B-H3K14Ac peptide displacement; Potency, µM (titrated, usually from 114 µM), for inactives: at the highest dose activity change, negative = inhibition, actives largely listed as inhibitors; 360,000 compounds, 4.4% hits; AID 504333; further: potency means the concentration at half of the fitted maximal effect; on the % scale 0 is the no-effect control and ±100 the full control effect; nearly all actives have a fitted effect of over 60% in size
#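 Protein-peptide AlphaScreen: BAZ2B 50 nM, b-H3K14Ac 50 nM, 1x PBS pH 7.4 + 0.01% Tween-20. Preincubation 30 min RT; cpd 30 min RT (top 110 uM); beads 20 min RT, light-protected.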
# * hit, by the source's call; ? = inconclusive; . = no result given; [ ] = dose if it differs, or a comment. Unless noted, the call rests on the fitted dose curve; in most records, active means well fitted inhibition curve with a large enough effect; inconclusive means small, poorly fitted or top-dose-only effect; inactive means no such curve, though single readings can be large or run the other way.
SMILES,Six1-Eya2 inh,G9a block,HP1b binding inh,CtBP-E1A blk,JMJD2A Tudor,BAZ2B block
Cc1ccc(OCC(=O)Nc2c(C(=O)c3ccc(Cl)cc3)oc3ccccc23)cc1C,.,-37.6%[59 µM],39.8%,.,-1.0%,2.6%
O=C(N/N=C/c1cccnc1)c1ccc(NC(=O)c2ccc(Cl)cc2)cc1,-28.8,44.7µM*,20.6%,-2.1,-3.5%,0.8%
CCOC(=O)c1oc2c(O)c(O)ccc2c(=O)c1-c1nncn1-c1ccccc1,-15.9,3.16µM*,32.5%,-5.0,?,?
COc1cccc(C2/C(=C(\O)c3ccc4c(c3)OCCO4)C(=O)C(=O)N2CCCn2ccnc2)c1 (stereo unspecified),-1.1,?,20.4%,-2.0,63.1µM*,56.2µM*
COCCN1Cc2cccc(C(=O)NC(C)CCc3ccco3)c2C1=O (stereo unspecified),-1.8,-42.8%,32.5%,0.0,-10.5%,-1.3%
COc1cccc(CN2CCN(Cc3[nH]c4ccccc4c3C)CC2CCO)c1 (stereo unspecified),-8.9,?,2.3%,-8.6,?,35.5µM*
COc1ccc(OC)c(NC(=O)Cn2cnc3sc(C)c(S(=O)(=O)N4CCN(c5ccccc5OC)CC4)c3c2=O)c1,.,5.8%[59 µM],13.7%,.,-20.1%,-0.7%
O=C(O)CC12CSc3[nH]c(=O)sc3C1c1ccccc1OC2=O (stereo unspecified),.,50.1µM*,.,.,.,-5.8%
CC1CCCCN1C(=O)CSc1n[nH]c(-c2ccccc2)n1 (stereo unspecified),.,-2.0%[59 µM],30.4%[57 µM],.,0.0%,5.3%
COCCNC(=O)CCCn1c(SCC(=O)Nc2ccc(F)cc2)nc2c(sc3ccccc32)c1=O,.,2.1%[59 µM],20.1%,.,-17.8%,-15.2%
CNS(=O)(=O)c1ccc2nc(NC(=O)c3ccc(N4C(=O)CCC4=O)cc3)sc2c1,-0.3,3.55µM*,13.2%,.,?,-13.1%
CS(=O)(=O)C1=C(O)C(=O)N(CCCC(=O)O)C1c1ccccc1F (stereo unspecified),3.5,-7.6%[59 µM],15.1%,-21.4,50.1µM*,-3.1%
Cc1ccc(C2=NN(CCC(=O)NCCCN3CCOCC3)C(=O)CC2)cc1,3.0,24.2%[59 µM],15.9%,-1.3,-19.9%,-3.1%
CCN(CC)CCN1c2ccccc2Sc2ccccc21,-13.9,?,44.7µM*,-19.7,2.82µM*,70.8µM*
NC(=O)c1c(NC(=O)C(=O)NCCCN2CCOCC2)sc2c1CCCC2,-8.2,?,38.5%,-14.0,-11.3%,-14.9%
CCn1cc(S(=O)(=O)N2CCN(c3ccc(Cl)cc3)CC2)cn1,-1.2,24.6%,23.9%,2.7,-6.6%,-10.6%
Cc1ccc(OCc2nc(-c3ccc(C(=O)NCCc4ccc(Cl)cc4)cc3)oc2C)cc1,.,3.1%[59 µM],23.2%,.,5.2%,-3.6%
CCOC(=O)C(=NC(C)C)NNc1cc(Cl)ccc1Cl,-14.4,8.91µM*,14.0%,-8.6,?,?
CC1(C)CCC(C)(C)c2cc(C(=O)Nc3ccc(C(=O)O)cc3)ccc21,.,25.2%[59 µM],.,.,.,.
C[C@@]12CC[C@@H]3c4ccc(O)cc4CC[C@H]3[C@H]1CC[C@H]2O,.,-3.7%[21.5 µM],.,.,.,.
O=C1CC(NNc2ccccc2)C(=O)N1c1ccccc1 (stereo unspecified),-12.9,8.91µM*,4.7%,-12.7,-33.2%,-17.4%
CCCS(=O)(=O)NCCc1csc(-c2ccc(OC)c(OC)c2)n1,-8.0,13.2%,33.7%,-18.9,-8.5%,-8.1%
COc1ccc(NC(=O)CCCN2C(=O)COc3ccc(C)cc32)cc1OC,.,-8.9%[59 µM],-5.9%,.,-24.2%,-13.0%
NC(=O)c1c(NC(=O)CN2CCCC2)sc2c1CCCC2,-7.4,29.7%[12.7 µM],-0.8%,-7.8,17.8µM*,-0.4%
Cc1ccccc1/C=N/Nc1nc2ccccc2c(=O)n1O,-16.1,14.1µM*,-14.5%,-3.3,-4.2%,-14.1%
SMILES,Six1-Eya2 inh,G9a block,HP1b binding inh,CtBP-E1A blk,JMJD2A Tudor,BAZ2B block
CCC(=O)c1ccc(OCCn2cnc3ccccc32)cc1,-16.9,11.4%[12.7 µM],4.7%,8.8,79.4µM*,-25.6%
CC1=NN(c2ccc(N)cc2)C(=O)C1,?,8.91µM*,6.8%,5.3,-14.5%[11.4 µM],?
CC(C)C(=O)NC(=S)/C=C1/N(C)c2ccccc2C1(C)C,?,39.8µM*,50.1µM*,-11.5,39.8µM*,31.6µM*
COc1ccc2cc(/C(C)=N/NC(=S)Nc3cc(S(=O)(=O)N4CCOCC4)ccc3N3CCOCC3)ccc2c1,.,-104.0%[59 µM],.,.,.,-5.4%
CCOC(=O)c1cccc(NC(=O)c2ncoc2-c2ccco2)c1,.,8.9%[59 µM],36.9%,.,-14.9%,-9.4%
CC1CC(C)(C)NC(=S)N1CCC(=O)N1CCc2ccccc21 (stereo unspecified),-3.2,44.7µM*,20.3%,2.5,-4.4%,-11.8%
COC(=O)C(CC(C)C)NC(=O)C(N)Cc1ccccc1 (stereo unspecified),4.5,44.7µM*,11.8%,6.5,?,3.8%
COc1cc(C2C(C#N)=C(N)Oc3cc(C)n(Cc4ccccn4)c(=O)c32)cc2c1OCO2 (stereo unspecified),.,50.1µM*,.,.,.,?
Cc1nnc2ccc(-c3cccc(NC(=O)c4ccc(Br)o4)c3)nn12,?,?,11.2%,-65.3*,-10.5%,-25.1%
COc1ccc(CNC(=O)C2CCN(c3nc4ccccc4[nH]3)CC2)cc1OC,.,0.7%[59 µM],25.3%[57 µM],.,3.2%,3.5%
